About 83,000 compounds went through this panel and 20% of them were active in at least one assay; those are over-represented in the sample as a whole.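 Growth was measured after 48 h exposure to one concentration of compound in 96-well plates. Values under 10 count as active.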 A number with no mark means an inactive call. Calls of active or inactive are those of the source.
What follows are compounds tested on EKVX NSCLC (assay: NCI-60 one-dose screen, 48 h (100 = growth as untreated, 0 = no growth, -100 = all killed)). Conditions: 10 µM.
Protocol: Growth inhibition of the EKVX human Non-Small Cell Lung tumor cell line is measured as a screen for anti-cancer activity. Cells are grown in 96 well plates and exposed to the test compound for 48 hours. Compounds are tested at a single concentration, which is 10^-5 M for most compounds. The reported endpoint is percent growth (GI% or GIPRCNT), where numbers from 0 - 100% represent growth inhibition, and numbers from -100% - 0 represent cell death. For example, a value of 40 represents 60% growth inhibition. A value of 0 means no net growth occurred over the course of the experiment. A value of -40 indicates 40% of cells at the beginning of the experiment died by the end of the experiment. A value of -100 means all cells are dead at the end of the experiment.
NCI-60 Human Tumor Cell Lines Screen was performed using the standard one-dose NCI protocol, which is described in more detail at https://dtp.cancer.gov/discovery_development/nci-60/default.htm.
Compounds with GIPRCNT values below 10 were considered active. Activity score was based on GIPRCNT using the following formula: […]
Score is 0 for GIPRCNT values of 100 or above, 50 for GIPRCNT values of 0, and 100 for GIPRCNT values of -100.

| SMILES | growth |
| --- | --- |
| NC1=NC(c2ccccc2)C2=C(N1)/C(=C/c1ccccc1)CCC2 (stereo not given) | 95% |
| Nc1ccc(/C=N/Nc2ccnc3c(O)cccc23)c2cccnc12 | 61.8% |
| CN(C)CCCSc1ccccc1NC1=C(Cl)C(=O)C(Nc2ccccc2SCCCN(C)C)=C(Cl)C1=O | 67.5% |
| O=C(Cn1cc(CO)nn1)Nc1nc2ccccc2s1 | 94.1% |
| COc1ccc(/C=C2\CCCC3=C2NC(N)=NC3c2ccc(OC)cc2)cc1 (stereo not given) | 92.1% |
| COc1ccc(C(=O)COc2cccc(/C=C3\Cc4ccccc4C3=O)c2)cc1 | 87.8% |
| COc1cc(-c2nn(-c3cccc(NC(=O)NCCNS(=O)(=O)c4ccc(Cl)cc4)c3)cc2-c2ccncc2)ccc1Cl | 29.8% |
| NC(N)=N/N=C(\N=Nc1ccccc1)c1ccc(Cl)cc1 | 49.2% |
| Clc1nc2ccccc2cc1Cn1nnc(Cc2ccccc2)n1 | 36.1% |
| CC[C@@H](C(=O)[C@H](C)[C@H](O)[C@@H](C)[C@H]1O[C@H]([C@@H](CC)C(=O)O)CC[C@H]1C)C1O[C@]2(C=C[C@@H](O)[C@]3(CC[C@@](C)([C@H]4CC[C@](O)(CC)[C@H](C)O4)O3)O2)[C@H](C)C[C@@H]1C (stereo not given in full) | 31.3% |
| O=C(CN1CCN(C(=O)c2ccccc2)CC1)Nc1ccccc1SCc1ccccc1 | 72.3% |
| O=C1c2c(c3c4ccccc4n(CCCCCCN4CCOCC4)c3c3[nH]c4ccccc4c23)C(=O)N1O | 82.4% |
| CCOC(=O)CN(c1sc(C)c(C)c1C(=O)OCC)S(=O)(=O)c1ccc(C)cc1 | 101% |
| COc1ccc(C(=O)N2C=Cc3ccccc3C2C#N)cc1 (stereo not given) | 99.4% |
| Cc1cc(CCNC=O)c(C)c2c1sc1ccccc12 | 56.6% |
| CS(=O)(=O)c1nccc(-c2c(-c3cccc(OCCc4ccccc4)c3)nc3sccn23)n1 | 98.6% |
| CC(=O)COc1ccc(Cl)cc1Cl | 93% |
| Cc1cc(CSc2ccccc2C(=O)N2CC=C(c3ccccc3)CC2)on1 | 90.7% |
| CCOC(=O)C1=CSC2=NC3=C(CCC/C3=C\c3cc(OC)c(OC)c(OC)c3)C(c3cc(OC)c(OC)c(OC)c3)N12 (stereo not given) | 95.1% |
| CCn1c2ccc(O)cc2c2c(C)c3c[n+](C)ccc3c(C)c21 | 73.7% |

| SMILES | growth |
| --- | --- |
| Nc1ccc(CC[C@H]2CCC/C=C/[C@@H]3C[C@H](O)C[C@H]3[C@H](O)/C=C/C(=O)O2)cc1 | 8.9% (active) |
| CS(=O)(=O)c1nccc(-c2c(-c3cccc(OCc4ccccc4)c3)nc3sccn23)n1 | 92.5% |
| COc1ccc(C2CC(c3cc(OC)c(OC)c(OC)c3)=NN2)cc1 (stereo not given) | 91.2% |
| C[N+]1(CCCCC[N+]2(C)CCCC2)CCCC1 | 80% |
| COc1ccc(-c2cc(-c3ccc(Cl)cc3)nc(SCCCC(=O)NO)n2)cc1 | -19.2% (active) |
| COc1ccc(/C=C/C(=O)C(=O)/C=C/c2ccc(OC)c(OC)c2)cc1OC | 62.6% |
| COc1cc2cc(Oc3ccc(NC(=O)Nc4ccc(C(F)(F)F)cc4)cc3)c(C)nc2cc1OC | 75.7% |
| COc1ccc(C(=O)c2cc3c(OC)c(OC)c(OC)cc3[nH]2)cc1 | 98.4% |
| Nc1ncc(-c2cnn(C3CCNCC3)c2)cc1-c1nc2ccccc2o1 | 85.3% |
| Cc1cc(C)nc(NS(=O)(=O)c2ccc(Nc3nc4nc(NCc5ccccc5)nc(-c5ccc(O)cc5)c4c(=O)[nH]3)cc2)n1 | 26.7% |
| COc1cc(-c2nn(-c3cccc(NC(=O)NCCNC(=O)c4ccccc4)c3)cc2-c2ccncc2)ccc1Cl | 34.2% |
| Cc1ccc(/C=C/C(=O)C(=O)/C=C/c2ccc(C)cc2)cc1 | 92.7% |
| COc1ccc(N=Nc2cc(OC)c(OC)c(OC)c2)cc1 | 77.3% |
| O=S(=O)(O)c1cccc(Nc2ccc3ccccc3c2)c1 | 105% |
| O=C(CCc1nnc2sc(-c3cc(O)c(O)c(O)c3)nn12)c1nc2ccccc2[nH]1 | 96.7% |
| C/C=C/C1=CN2C(=O)c3cc(OC4OC(C)C(NC)C(C)(O)C4O)c(C)c(O)c3N=C[C@@H]2C1 (stereo not given in full) | -3.19% (active) |
| O=C(N/N=C/c1ccc(Cl)cc1)c1ccc(Cc2n[nH]c(=O)c3cccnc23)cc1 | 105% |
| COc1cc(-c2nn(-c3ccc(NC(=O)NCCCNC(=O)c4ccccc4)cc3)cc2-c2ccncc2)ccc1Cl | 51.4% |
| COc1cc(/C=C/c2cc(/C=C/c3ccc(O)c(OC)c3)[nH]c(=O)n2)ccc1O | 71.6% |
| CC(=O)OC/C=C(/C)C[P+](c1ccccc1)(c1ccccc1)c1ccccc1 | 82.4% |
